Screening data (PubChem)
Sampled rows, rich in hits. Any-hit rate of the full collection: about 15%.
SARS PLP yeast: qHTS of Yeast-based Assay for SARS-CoV PLP. actives 0.19% (n = 330,000). AID 485353, 2010. S. cerevisiae expressing SARS-CoV PLpro, growth rescue. Potency, µM (highest dose often 32.9 µM), for the others: top-dose activity, positive = growth rescue, hits mostly activators; calls by dose curve; note: potency is the fitted concentration of half-maximal effect; 0% is about no effect; nearly all actives have a fitted effect of over 55% in size
Pf growth 48h: Primary qHTS for delayed death inhibitors of the malarial parasite plastid, 48 hour incubation | P. falciparum luciferase growth in erythrocytes, 48 h | Potency, µM (titrated, usually from 28.7 µM), inactives show at the top dose activity change, negative = inhibition, actives largely listed as inhibitors | actives 5.9% (n = 310,000) | AID 504832, 2011; note: potency is the fitted concentration of half-maximal effect; % is set by controls: 0 for no effect and ±100 for the full control effect
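Luminescence readout; reporter = integrated firefly luciferase in P. falciparum. RBC culture at 2% hematocrit, 0.1% parasitemia final, 37 C/5% CO2; decreased signal taken as growth inhibition.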
Sm TGR inh: qHTS Assay for the Inhibitors of Schistosoma Mansoni Peroxiredoxins | purified TGR, DTNB reduction, TNB absorbance 405 nm | actives 3% (n = 360,000) | AID 485364, 2010 | Potency, µM (doses to about 114 µM), for the others: top-dose activity change, negative = inhibition, usual class: inhibitors | Schistosoma mansoni thioredoxin glutathione reductase (TGR), Q962Y6; note: potency is the fitted concentration of half-maximal effect; % is set by controls: 0 for no effect and ±100 for the full control effect; nearly all actives have a fitted effect of over 60% in size
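Kinetic colorimetric format: TGR-catalysed, NADPH-driven DTNB reduction monitored via TNB absorbance. Enzyme dispensed at 20 nM; compound exposure 15 min at room temperature before reaction start.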
Pf growth 96h: Primary qHTS for delayed death inhibitors of the malarial parasite plastid, 96 hour incubation; AID 504834, 2011; actives 6.9% (n = 320,000); P. falciparum luciferase reporter growth, 96 h; Potency, µM (top dose mostly 28.7 µM), for inactives: at the top dose activity change, negative = inhibition, actives largely listed as inhibitors; note: potency is the fitted concentration of half-maximal effect; % is set by controls: 0 for no effect and ±100 for the full control effect
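Readout is luminescence from an integrated firefly luciferase in P. falciparum. Red cells, 2% hematocrit and 0.05% parasitemia final, were cultured with compound through two parasite generations (96 hours) at 37 C, 5% CO2.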
HCMV antiviral: qHTS Assay for inhibitors of the human cytomegalovirus (HCMV); activity change, negative = inhibition, % at 57.5 µM; actives 4.5% (n = 410,000); HFF cells, HCMV-luciferase reporter, 72 h; hits give low values; in the data active = activity change below about -60%; inconclusive = no clear call, values can overlap the other calls; inactive = above about -39%; note: % is set by controls: 0 for no effect and ±100 for the full control effect
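Steps: HFFs plated, 16 h 37C; compounds added; HCMV-luciferase added to MOI 1 PFU/cell; 72 h 37C; OneGlo reagent, 5 min room temperature; luminescence read, normalized to controls.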
HCV inh: qHTS Assay for Inhibitors of Hepatitis C Virus (HCV); Huh7.5.1 HCVcc-Cre infection, luciferase reporter, 44 h; Potency, µM (doses to about 41.8 µM), without a hit: top-dose activity change, negative = inhibition, hits mostly inhibitors; actives 3.4% (n = 340,000); AID 651820, 2012; note: potency is the fitted concentration of half-maximal effect; % is set by controls: 0 for no effect and ±100 for the full control effect
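Whole-lifecycle infectious HCVcc-Cre system; cells 1,000/well, compound then virus (~0.5 moi) added 4 h after plating, 44 h culture. Luciferase read 15 sec following 15 min substrate incubation, room temp.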
* marks the source's active call; other numbers are inactive results; ? = inconclusive; nt = not tested or not shown; [ ] = dose if it differs, or a comment. Unless noted, calls come from the whole dose curve; as a rule, active = well fitted curve in the direction sought with a large enough effect; inconclusive = small, poorly fitted or top-dose-only effect, or another doubt; inactive = no such curve, though single readings can be large; an effect the other way counts as inactive or inconclusive.

SMILES | SARS PLP yeast | Pf growth 48h | Sm TGR inh | Pf growth 96h | HCMV antiviral | HCV inh
Cc1cccc(N2CC(C(=O)Nc3nccs3)CC2=O)c1C (stereo not given) | 0% | 30% | 6% | 20% | -19 | 8%
CC1(OC(=O)CCc2ccccc2)C(=O)C=C2C=C3CCCN3C=C2C1=O (stereo not given) | 1% | 53% | 35µM* | 51% | -32 | 14%
O=c1[nH]c(-c2ccccn2)nc2ccccc12 | 1% | -54% | 6% | ? | -106* | ?
CC(C)N(Cc1ccccc1)C(=O)CN1C(=O)NC(Cc2ccccc2)(c2ccccc2)C1=O (stereo not given) | 2% | ? | 7% | 12µM* | -9 | -12%
O=C1NC(c2ccccc2)=C(c2ccc3ccccc3n2)C(c2ccc(F)cc2)N1 (stereo not given) | -40% | 5.2µM* | -8% | 4.1µM* | 0 | ?
Cc1ccc2cc(C)c3nnc(SCC(=O)Nc4nc5c(s4)CCCC5)n3c2c1C | -2% | -7% | 1% | 12µM* | 27 | -7%
COCCCNC(=O)C[C@@H]1C[C@@]2(C(=O)OC)CC(C)(C)CC=C2N(Cc2ccc3c(c2)OCO3)C1=O | nt | nt | nt | nt | -62* | nt
CCOC(=O)c1c(NC(=O)CSc2nnc(C)c(=O)[nH]2)sc(C)c1-c1ccc(C)cc1 | 0% | -5% | 9% | 3% | -38 | -10%
COc1cc(NS(=O)(=O)c2ccc(NC(=S)NC(=O)c3sc4ccccc4c3Cl)cc2)ncn1 | -30% | 7% | 3% | -29% | -23 | 3%
Cc1ccc2sc(N(CCCN(C)C)C(=O)c3ccc(S(=O)(=O)N(C)C4CCCCC4)cc3)nc2c1C | -4% | 10µM* | 10% | 12µM* | -35 | ?
COc1cccc(NC(=O)NCc2ccccn2)c1 | -4% | 23% | 2% | 2.1µM* | 10 | -1%
COc1cc(OC)c(C=CC(=O)c2ccccc2O)c(OC)c1 | nt | nt | nt | nt | -64* | ?
O=C(NC1CCCCC1)C1c2ccccc2OCC(=O)N1Cc1ccco1 (stereo not given) | nt | nt | nt | nt | 9 | nt
CN(Cc1ccccc1)c1nc2c(c(=O)[nH]c(=O)n2C)n1CCOc1ccccc1 | 0% | 9.3µM* | 2% | ? | 9 | ?
Cn1c(=O)c2c(nc(NCc3ccccc3)n2Cc2ccc(Cl)c(Cl)c2)n(C)c1=O | nt | nt | 10% | nt | -76* | nt
O=C(CCNC(=O)c1ccc(Br)cc1)NCC1COc2ccccc2O1 (stereo not given) | 7% | ? | 1% | 48% | -6 | 15%
O=C(NCc1ccco1)c1ccc(S(=O)(=O)N2CCCc3ccccc32)cc1 | -5% | ? | -28% | nt | -10 | 16%
Cc1ccc(C2C=C(c3ccc4c(c3)OCO4)Nc3ncnn32)cc1 (stereo not given) | 14% | ? | ? | 12µM* | -8 | -19%
O=S(=O)(N1CC[C@@]23C1=CC=C[C@@H]2N(S(=O)(=O)C(F)(F)F)c1ccccc13)C(F)(F)F | nt | nt | nt | nt | 35 | nt
COc1ccc(OC)c(C=C2CCc3ccccc3C2=O)c1 | nt | nt | nt | nt | -96* | nt
Cc1ccc(C(C)C)c(O)c1C(=O)O | nt | nt | nt | nt | -63* | ?
Cc1cccc(NC(=O)/C=C/c2ccc(Cl)cc2)n1 | -26% | 129% | -3% | ? | 49 | ?
O=c1c(C(c2ccc(Br)cc2)c2c(O)nc3n(c2=O)CCS3)c(O)nc2n1CCS2 | 2% | 6% | ? | 33% | -20 | 7%
CCOc1ccc(NC(=O)c2cc(OC)nc3ccccc23)cc1 | 0% | 21%[0.00184 µM] | -9% | -26% | -64* | ?
CCCCN(C=O)c1c(CC)nc2c(OCc3ccc(C(F)(F)F)cc3)cccn12 | nt | nt | nt | nt | -10 | nt
SMILES | SARS PLP yeast | Pf growth 48h | Sm TGR inh | Pf growth 96h | HCMV antiviral | HCV inh
CCCCCN(C(=O)CCC(=O)OCCOc1ccc(OCC)cc1)c1c(N)n(CCCC)c(=O)[nH]c1=O | 5% | ? | 8% | ? | -14 | ?
O=C(Nc1ccn(CCCNCc2ccccc2)c(=O)n1)OCc1ccccc1 | nt | nt | nt | nt | -14 | 0.56µM*
COc1cc(CC2COC(c3ccc(O)c(OC)c3)C2COC(C)=O)ccc1O (stereo not given) | 0% | -12% | 40µM* | 10µM* | -2 | 24%
Cc1cccc(NCC(=O)N/N=C\c2ccc[nH]2)c1 | 1% | -1% | 9% | 7% | 19 | 8.9µM*
C(=N\Nc1nc(Nc2ccccc2)nc(N2CCOCC2)n1)/c1c[nH]c2ccccc12 | -6% | ? | 5% | ? | 1 | 3.5µM*
Cc1ccc(C(=O)CSc2nnc(-c3ccco3)n2Cc2ccccc2)cc1 | 6% | 29% | -13% | 7.4µM* | 85 | ?
Cc1ccc(-n2c(-c3ccco3)nc3c(cnn3-c3ccc(C)cc3)c2=O)cc1 | -6% | nt | -8% | -3% | -6 | 8%
O=C(CS(=O)(=O)Cc1ccccc1)Nc1nc2c(s1)CCCC2 | 0% | 7% | 1% | nt | -35 | -5%
CCCCN(CC)CCCNC(=O)c1cc2c(=O)[nH]c3ccccc3c2n1C | nt | nt | ? | nt | 0 | nt
Cn1ccsc1=NC(=O)c1ccc(S(C)(=O)=O)c([N+](=O)[O-])c1 | -4% | 42% | 0% | 15% | -6 | 10µM*
COCCCNC(=O)C1CCN(S(=O)(=O)c2c(C)noc2/C=C\c2ccc(OC)cc2)CC1 | 0% | ? | 0% | -10% | 32 | -5%
COc1cc2c(cc1OC(C)=O)CCCCC2=O | nt | nt | nt | nt | -13 | 6%
Cc1nc2c(ccc3nc(NC(=O)C(c4ccccc4)c4ccccc4)sc32)s1 | -17% | 3.7µM* | 2% | 10µM* | 1 | 10µM*
Cc1ccc(OCC(=O)N2C(C)CCCC2C)c([N+](=O)[O-])n1 (stereo not given) | 4% | nt | nt | nt | -10 | 8%
COc1ccc(CNC(=O)CN2C(=O)NC(Cc3ccccc3)(c3ccccc3)C2=O)cc1OC (stereo not given) | 2% | ? | -8% | 15µM* | -6 | -2%
CCCCCCN(C(=O)CCCCCN1C(=O)NC(c2ccc(C3CCCCC3)cc2)C(C(=O)OCc2ccccc2)=C1C)C(C(=O)NCCCC)c1ccc(OCC(=O)OC)c(C(=O)OC)c1 (stereo not given) | -2% | 2.9µM* | 7% | 2.1µM* | -9 | nt
